Screening results: PubChem, several laboratories
Compounds with a hit are over-represented: about 0.5% of the library has one in this group of screens.
AddAB inh: less growth of phage-infected E. coli with AddAB. E. coli expressing H. pylori AddAB, absorbance growth. inhibition, % at 11.9 µM. hit rate 0.29% among 330,000. AID 435030; in the data active means inhibition above about 12%
phage Ecoli inh: E. coli growth loss with phage present; hit rate 0.26% among 360,000; inhibition, % at 11.9 µM; growth absorbance; in the data active means inhibition above about 11%
Tat export inh: E. coli Tat transport inhibition; E. coli MC4100 TorA-mCherry Tat export, fluorescence; inhibition, % at 10 µM; hit rate 0.036% among 340,000; AID 488895;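 active means mean replicate inhibition at least 50% and at least half of replicates individually reaching 50%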;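 further: exported cargo escapes ClpAP degradation while cytoplasmic cargo is degraded and loses fluorescence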
E coli growth-1: counter-screen for AddAB inhibitors: E. coli growth inhibition. E. coli V3065 growth, OD600 absorbance, 18 h. hit rate 0.27% among 330,000. AID 449728. inhibition, % at 11.9 µM;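 active means inhibition above the campaign's mean inhibition across all tested compounds plus 3 SD, cut at about 9.9% in these data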;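 further: uninfected addAB+ strain grown without phage in ampicillin broth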
E coli growth-2: blocks Escherichia coli growth | OD600, 23 h; hits give low values | OD600 absorbance (test concentration not listed) | hit rate 0.21% among 330,000;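 active means OD600 absorbance below the run mean of sample wells minus 3.6 SD, in any replicate, cut at about 0.56 in these data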
AddAB conf: confirmation screen: growth loss of phage-infected E. coli expressing H. pylori AddAB | AID 488942 | shares compounds with AddAB inh | E. coli V3065 expressing H. pylori AddAB, T4 phage, OD; T4 phage with gene 2 nonsense mutations | hit rate 64% among 880 | inhibition, % at 11.9 µM;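 active means mean inhibition above a set limit taken from the earlier primary screen, cut at about 13% in these data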;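 further: higher means less bacterial growth since AddAB block lets phage replicate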
RecBCD counter: counter-screen: growth loss of RecBCD+ E. coli with mutant T4 phage | shares compounds with AddAB inh | E. coli V66 + mutant T4 phage, OD growth | inhibition, % at 11.9 µM | hit rate 73% among 880;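 active means mean inhibition above the mean of solvent-only control wells plus 3 SD, cut at about 4% in these data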;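 further: optical density read after an 18 h incubation at 37 °C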
bact viab count: reduces bacterial viability, AddAB inhibitor counter-screen. shares compounds with AddAB inh. absorbance (AddAB counterscreen). inhibition, % at 11.9 µM. hit rate 35% among 880. AID 488956; in the data active means inhibition above about 25%
RecBCD conf: growth loss of phage-infected V66 E. coli, RecBCD confirmation screen. hit rate 45% among 890. shares compounds with phage Ecoli inh. AID 651982. inhibition, % at 11.9 µM. E. coli V66 + T4 2- phage, growth OD;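 active means mean inhibition over triplicates exceeding the hit threshold derived in the original primary screen, cut at about 11% in these data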
Ecoli viability: inhibits E. coli viability, flagging RecBCD hits as nonselective; hit rate 29% among 890; shares compounds with phage Ecoli inh; inhibition, % at 11.9 µM; absorbance (OD) growth; in the data active means inhibition above about 20%;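 further: E. coli strain V66 grown with compound alone and no phage infection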
AddAB counter: growth loss of phage-infected AddAB E. coli, RecBCD counter-screen. shares compounds with phage Ecoli inh. E. coli expressing H. pylori AddAB + T4 phage, OD growth; gene 2 mutant T4, recBCD-deleted host. inhibition, % at 11.9 µM. hit rate 45% among 890. AID 651984;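 active means mean inhibition above the solvent-only control wells' mean plus 3 SD, cut at about 22% in these data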;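 further: higher means less bacterial growth from phage killing when AddAB is blocked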
Each line names hits and unclear results; the compound was inactive in the other large screens (follow-up assays come after a bar, where shown).

CC(NC(=O)c1[nH]cnc1C(=O)Nc1ccccc1)C(=O)OC(C)(C)C (stereo unspecified)	none (no result: AddAB inh, phage Ecoli inh, Tat export inh, E coli growth-1)
O=C(Cn1cnc2ccccc21)Nc1ccc2c(c1)OCCCO2	AddAB inh 17.5, phage Ecoli inh 15.9, E coli growth-1 13.4 | AddAB conf 22.9 | RecBCD counter 16.1 | bact viab count inactive | RecBCD conf 11.8 | Ecoli viability inactive | AddAB counter inactive
Cn1cc([N+](=O)[O-])c(C(=O)N/N=C/c2ccc([N+](=O)[O-])cc2)n1	phage Ecoli inh 11 (no result: E coli growth-2) | RecBCD conf inactive | Ecoli viability inactive | AddAB counter inactive
Cc1cn([C@H]2C[C@H](N=[N+]=[N-])[C@@H](CO)O2)c(=O)[nH]c1=O	AddAB inh 100, phage Ecoli inh 97, E coli growth-1 100 (no result: E coli growth-2) | AddAB conf 100 | RecBCD counter 71 | bact viab count 100 | RecBCD conf 97 | Ecoli viability 93 | AddAB counter 101
CC(=O)Nc1ccc(S(=O)(=O)N2CCN(C(=O)C(=O)c3cccc(C(F)(F)F)c3)CC2)cc1	none (no result: AddAB inh, Tat export inh, E coli growth-1, E coli growth-2)
CC[n+]1c(C)sc2c3ccsc3ccc21	none
COc1c(N2CCN(C(=S)NCc3ccccc3)C(C)C2)c(F)cc2c(=O)c(C(=O)O)cn(C3CC3)c12 (stereo unspecified)	AddAB inh 101.9, phage Ecoli inh 96.9, E coli growth-1 104.1, E coli growth-2 0.0785 | AddAB conf 100.8 | RecBCD counter 99.1 | bact viab count 100.5 | RecBCD conf 103.1 | Ecoli viability 104.5 | AddAB counter 104.7
CC(C)(C)OC(=O)NCCCCC(C(=O)N1CCN(C(=O)OC(C)(C)C)CC1)n1cc(C(CO)NC(=O)OC(C)(C)C)nn1 (stereo unspecified)	none (no result: AddAB inh, phage Ecoli inh, Tat export inh, E coli growth-1)
CC(=O)NC(c1cccs1)c1cc(F)c2cccnc2c1O (stereo unspecified)	none
COc1ccc(Nc2cc(C)c3c(O)cccc3n2)cc1	none
CC1(C)SC2C(NC(=O)C(N)c3ccccc3)C(=O)N2C1C(=O)OC1OC(=O)c2ccccc21 (stereo unspecified)	none (no result: AddAB inh, phage Ecoli inh, Tat export inh, E coli growth-1)
COc1cc(CCCNC(CN)Cc2ccccc2)cc(OC)c1OC (stereo unspecified)	none (no result: AddAB inh, phage Ecoli inh, Tat export inh, E coli growth-1)
O=[N+]([O-])c1ccc(NC(c2ccccc2)c2ccc3cccnc3c2O)cc1 (stereo unspecified)	none (no result: AddAB inh, E coli growth-1)
C=CCC(CC(=O)NC(CO)Cc1ccccc1)C(=O)NCC(OC(=O)C(CC=C)CC(=O)OC(C)(C)C)c1ccccc1 (stereo unspecified)	none (no result: AddAB inh, phage Ecoli inh, Tat export inh, E coli growth-1)
CCn1cc(C(=O)O)c(=O)c2cc(F)c(N3CCN(C(=S)Nc4ccccc4OC)CC3)cc21	AddAB inh 98, phage Ecoli inh 100, E coli growth-1 99, E coli growth-2 0.073 | AddAB conf 98 | RecBCD counter 99 | bact viab count 99 | RecBCD conf 102 | Ecoli viability 103 | AddAB counter 102
COC(=O)C1CC[C@@](C)(c2ccc(OC)cc2)C1(C)C (stereo partly specified)	none (no result: AddAB inh, phage Ecoli inh, Tat export inh, E coli growth-1)
COc1ccc(-c2cc(N3CCCC3)n3ncnc3n2)cc1	AddAB inh 17, phage Ecoli inh 14, E coli growth-1 20 | AddAB conf 21 | RecBCD counter 14 | bact viab count inactive | RecBCD conf inactive | Ecoli viability inactive | AddAB counter inactive
O=C(Oc1c(CN2CCOCC2)cc(Cl)c2cccnc12)c1ccccc1	none
CCn1cc(C(=O)O)c(=O)c2cc(F)c(N3CCN(C(=S)Nc4ccc(OC)cc4)CC3)cc21	AddAB inh 100, phage Ecoli inh 101, Tat export inh 72, E coli growth-1 101, E coli growth-2 0.076 | AddAB conf 99 | RecBCD counter 99 | bact viab count 99 | RecBCD conf 104 | Ecoli viability 104 | AddAB counter 104
CC(C)(C)OC(=O)NC(CCCCNC(=O)OCc1ccccc1)c1nnc(C(CCCCNC(=O)OCc2ccccc2)NC(=O)OC(C)(C)C)o1 (stereo unspecified)	none (no result: AddAB inh, phage Ecoli inh, Tat export inh, E coli growth-1)
